From PubChem BioAssay AID1159580 (chemical genetic matrix, 2015)
The whole screen tested about 5,500 compounds, of which about 2,000 (36%) were called active. Another 18% or so got no clear call; they are omitted. Rule as the data show it: active = normalized growth mostly below about 0.91 (no sharp cut-off); inconclusive = no clear call, values can overlap the other calls; inactive = mostly above about 0.92. This is one part of the list.

Test: chemical genetic growth profiling, strain panel (AID 1159580);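 also: tested at 20 µM; growth read once vehicle control cultures reached saturation at 30 °C; 1 = growth at the plate median or of vehicle wells; lower values mean less growth of the strain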
Settings: growth OD
[1] = S. cerevisiae deletion strains, locus YAL013W, strain DEP1, hits give low values
[2] = S. cerevisiae deletion strains, locus YAL040C, strain CLN3, hits give low values
[3] = S. cerevisiae deletion strains, locus YCL061C, strain MRC1 (second series), hits give low values
[4] = S. cerevisiae deletion strains, locus YDR363W, strain ESC2, hits give low values
[5] = S. cerevisiae deletion strains, locus YER002W, strain NOP16, hits give low values
[6] = S. cerevisiae deletion strains, locus YGR229C, strain SMI1, hits give low values
[7] = S. cerevisiae deletion strains, locus YMR307W, strain GAS1, hits give low values
[8] = S. cerevisiae deletion strains, locus YNL153C, strain GIM3, hits give low values
[9] = S. cerevisiae deletion strains, locus YNL175C, strain NOP13, hits give low values
[10] = S. cerevisiae deletion strains, locus YNL197C, strain WHI3, hits give low values
[11] = S. cerevisiae deletion strains, locus YNL224C, strain SQS1, hits give low values
[12] = S. cerevisiae deletion strains, locus YNL322C, strain KRE1, hits give low values
[13] = S. cerevisiae deletion strains, locus YOR083W, strain WHI5 (second series), hits give low values
[14] = S. cerevisiae deletion strains, locus YPL241C, strain CIN2, hits give low values
[15] = S. cerevisiae deletion strains, locus YGR078C, strain PAC10, hits give low values
[16] = S. cerevisiae deletion strains, locus YDL101C, strain DUN1, hits give low values
[17] = S. cerevisiae deletion strains, locus YHR030C, strain SLT2, hits give low values
[18] = S. cerevisiae deletion strains, locus YHR079C, strain IRE1, hits give low values
[19] = S. cerevisiae deletion strains, locus YJL095W, strain BCK1, hits give low values
[20] = S. cerevisiae deletion strains, locus YJR066W, strain TOR1, hits give low values
[21] = S. cerevisiae deletion strains, locus YLR113W, strain HOG1, hits give low values
[22] = S. cerevisiae deletion strains, locus YNL183C, strain NPR1, hits give low values
[23] = S. cerevisiae deletion strains, locus YOR231W, strain MKK1, hits give low values
[24] = S. cerevisiae deletion strains, locus YPL256C, strain CLN2, hits give low values
[25] = S. cerevisiae deletion strains, locus YBR229C, strain ROT2, hits give low values
[26] = S. cerevisiae deletion strains, locus YDL134C, strain PPH21, hits give low values
[27] = S. cerevisiae deletion strains, locus YDR150W, strain NUM1, hits give low values
[28] = S. cerevisiae deletion strains, locus YEL061C, strain CIN8, hits give low values
[29] = S. cerevisiae deletion strains, locus YHR087W, strain rtc3, hits give low values
[30] = S. cerevisiae deletion strains, locus YJL187C, strain SWE1, hits give low values
[31] = S. cerevisiae deletion strains, locus YJR043C, strain POL32, hits give low values
[32] = S. cerevisiae deletion strains, locus YJR075W, strain HOC1, hits give low values
[33] = S. cerevisiae deletion strains, locus YLR039C, strain RIC1, hits give low values
[34] = S. cerevisiae deletion strains, locus YLR058C, strain SHM2 (second series), hits give low values
[35] = S. cerevisiae deletion strains, locus YLR085C, strain ARP6, hits give low values
[36] = S. cerevisiae deletion strains, locus YLR262C, strain YPT6, hits give low values
[37] = S. cerevisiae deletion strains, locus YML094W, strain GIM5, hits give low values
[38] = S. cerevisiae deletion strains, locus YMR219W, strain ESC1, hits give low values
[39] = S. cerevisiae deletion strains, locus YMR263W, strain SAP30, hits give low values
[40] = S. cerevisiae deletion strains, locus YNL298W, strain CLA4 (second series), hits give low values
[41] = S. cerevisiae deletion strains, locus YNR030W, strain Alg12, hits give low values
[42] = S. cerevisiae deletion strains, locus YPL055C, strain LGE1, hits give low values
[43] = S. cerevisiae deletion strains, locus YPR135W, strain CTF4, hits give low values
[44] = S. cerevisiae strains, strain wild type, hits give low values

Measured: normalized growth

NC(Cc1cccc(-c2ccccc2CP(=O)(O)O)c1)C(=O)O (stereo unspecified)
inactive: [1] 0.998 | [2] 1 | [3] 1 | [4] 0.983 | [5] 1.02 | [6] 1.01 | [7] 0.989 | S. cerevisiae deletion strains, locus YNL128W, strain TEP1, hits give low values 0.994 | [8] 1.04 | [9] 0.998 | [10] 0.995 | [11] 1 | [12] 1 | [13] 0.989 | [14] 1

C[C@H](Cc1ccccc1)Nc1ncnc2c1ncn2[C@@H]1O[C@H](CO)[C@H](O)C1O (stereo partly specified)
inactive: [1] 0.995 | [2] 0.979 | [3] 1.01 | [4] 0.989 | [5] 0.997 | [15] 1 | [6] 1 | [7] 1 | [8] 1.22 | [9] 0.989 | [10] 0.99 | [11] 1 | [12] 0.996 | [13] 0.988

Cc1c(C(=O)Sc2ccc(F)cc2F)sc2nc(C(F)(F)F)nn12
active: S. cerevisiae deletion strains, locus YAR019C, strain CDC15, hits give low values 0.0973 | S. cerevisiae deletion strains, locus YBL105C, strain PKC1, hits give low values 0.0839 | S. cerevisiae deletion strains, locus YBR135W, strain CKS1, hits give low values 0.105 | S. cerevisiae deletion strains, locus YBR136W, strain MEC1, hits give low values 0.0954 | S. cerevisiae deletion strains, locus YBR160W, strain CDC28, hits give low values 0.0992 | S. cerevisiae deletion strains, locus YDL017W, strain CDC7, hits give low values 0.0838 | S. cerevisiae deletion strains, locus YDL028C, strain MPS1, hits give low values 0.38 | [16] 0.0962 | S. cerevisiae deletion strains, locus YDL108W, strain KIN28, hits give low values 0.105 | S. cerevisiae deletion strains, locus YDL132W, strain cdc53, hits give low values 0.0969 | S. cerevisiae deletion strains, locus YDL214C, strain PRR2, hits give low values 0.103 | S. cerevisiae deletion strains, locus YDR052C, strain DBF4, hits give low values 0.102 | S. cerevisiae deletion strains, locus YDR054C, strain cdc34, hits give low values 0.0939 | S. cerevisiae deletion strains, locus YDR226W, strain ADK1, hits give low values 0.105 | S. cerevisiae deletion strains, locus YDR477W, strain SNF1, hits give low values 0.107 | S. cerevisiae deletion strains, locus YER123W, strain YCK3, hits give low values 0.111 | S. cerevisiae deletion strains, locus YER133W, strain GLC7, hits give low values 0.106 | S. cerevisiae deletion strains, locus YFL009W, strain cdc4, hits give low values 0.102 | S. cerevisiae deletion strains, locus YFL029C, strain CAK1, hits give low values 0.101 | S. cerevisiae deletion strains, locus YFR003C, strain YPI1, hits give low values 0.45 | S. cerevisiae deletion strains, locus YFR019W, strain FAB1, hits give low values 0.107 | S. cerevisiae deletion strains, locus YFR028C, strain CDC14, hits give low values 0.0976 | S. cerevisiae deletion strains, locus YGR040W, strain KSS1, hits give low values 0.0958 | S. cerevisiae deletion strains, locus YGR052W, strain FMP48, hits give low values 0.106 | S. cerevisiae deletion strains, locus YGR092W, strain DBF2, hits give low values 0.116 | [17] 0.103 | [18] 0.101 | S. cerevisiae deletion strains, locus YHR082C, strain KSP1, hits give low values 0.133 | S. cerevisiae deletion strains, locus YHR205W, strain SCH9, hits give low values 0.000493 | S. cerevisiae deletion strains, locus YIL147C, strain SLN1, hits give low values 0.488 | [19] 0.0913 | S. cerevisiae deletion strains, locus YJL128C, strain PBS2, hits give low values 0.0913 | S. cerevisiae deletion strains, locus YJL157C, strain FAR1, hits give low values 0.0866 | S. cerevisiae deletion strains, locus YJR016C, strain ILV3, hits give low values 0.0901 | S. cerevisiae deletion strains, locus YJR066W, strain TOR1 (second series), hits give low values 0.0917 | [20] 0.122 | S. cerevisiae deletion strains, locus YKL048C, strain ELM1, hits give low values 0.131 | S. cerevisiae deletion strains, locus YKL067W, strain YNK1, hits give low values 0.108 | S. cerevisiae deletion strains, locus YKL101W, strain HSL1, hits give low values 0.0974 | S. cerevisiae deletion strains, locus YKL193C, strain SDS22, hits give low values 0.101 | S. cerevisiae deletion strains, locus YKL203C, strain TOR2, hits give low values 0.103 | [21] 0.145 | S. cerevisiae deletion strains, locus YLR133W, strain CKI1, hits give low values 0.0966 | S. cerevisiae deletion strains, locus YLR403W, strain SFP1, hits give low values -0.00147 | S. cerevisiae deletion strains, locus YML070W, strain DAK1, hits give low values 0.103 | S. cerevisiae deletion strains, locus YMR001C, strain CDC5, hits give low values 0.0979 | S. cerevisiae deletion strains, locus YMR205C, strain PFK2 (second series), hits give low values 0.101 | S. cerevisiae deletion strains, locus YMR277W, strain FCP1, hits give low values 0.1 | S. cerevisiae deletion strains, locus YNL006W, strain LST8, hits give low values 0.0889 | S. cerevisiae deletion strains, locus YNL020C, strain ARK1, hits give low values 0.0935 | S. cerevisiae deletion strains, locus YNL161W, strain CBK1, hits give low values 0.0956 | [22] 0.104 | S. cerevisiae deletion strains, locus YNL207W, strain RIO2, hits give low values 0.214 | S. cerevisiae deletion strains, locus YNL222W, strain SSU72, hits give low values 0.102 | S. cerevisiae deletion strains, locus YNL307C, strain MCK1 (second series), hits give low values 0.105 | S. cerevisiae deletion strains, locus YOL078W, strain AVO1, hits give low values 0.101 | S. cerevisiae deletion strains, locus YOL136C, strain PFK27, hits give low values 0.0958 | S. cerevisiae deletion strains, locus YOR061W, strain CKA2, hits give low values 0.12 | S. cerevisiae deletion strains, locus YOR119C, strain RIO1, hits give low values 0.116 | [23] 0.103 | S. cerevisiae deletion strains, locus YOR329C, strain SCD5, hits give low values 0.0884 | S. cerevisiae deletion strains, locus YPL031C, strain PHO85, hits give low values 0.0971 | S. cerevisiae deletion strains, locus YPL153C, strain RAD53, hits give low values 0.102 | S. cerevisiae deletion strains, locus YPL204W, strain HRR25, hits give low values 0.111 | S. cerevisiae deletion strains, locus YPL209C, strain IPL1, hits give low values 0.0875 | [24] 0.124 | S. cerevisiae deletion strains, locus YPR025C, strain CCL1, hits give low values 0.0998 | S. cerevisiae deletion strains, locus YPR106W, strain ISR1, hits give low values 0.109 | S. cerevisiae deletion strains, locus YPR111W, strain DBF20, hits give low values 0.169 | S. cerevisiae deletion strains, strain NNK1, hits give low values 0.105 | S. cerevisiae deletion strains, strain TSCII, hits give low values 0.104

C/C(=N/O)c1sc2nc(C(F)(F)F)nn2c1C
inactive: [1] 0.954 | [25] 0.957 | [16] 1.01 | [26] 0.966 | [27] 0.975 | [28] 0.981 | [15] 0.956 | [6] 0.982 | [17] 0.89 | [29] 0.961 | [30] 0.974 | [31] 0.977 | [32] 0.997 | [33] 0.795 | [34] 0.953 | [35] 1.05 | [36] 0.86 | [37] 0.943 | [38] 0.963 | [39] 0.964 | [8] 1 | [40] 0.99 | [12] 0.962 | [41] 0.989 | [42] 0.96 | [14] 1.02 | [43] 0.851 | [44] 0.962

C=CC1(C)CC(=O)C2(O)C(C)(O1)C(OC(C)=O)C(O)C1C(C)(C)CCC(O)C12C (stereo unspecified)
inactive: [2] 0.968 | [3] 0.985 | [27] 1 | [4] 0.969 | [5] 0.986 | [15] 0.996 | [32] 0.992 | [8] 1.02 | [9] 1.02 | [10] 0.994 | [11] 0.99 | [12] 0.985 | [13] 1.01 | [42] 0.994 | [14] 0.998

CSc1nc2ccccc2[nH]1
inactive: [1] 0.987 | [25] 0.996 | S. cerevisiae deletion strains, locus YCL061C, strain MRC1, hits give low values 0.992 | [16] 0.999 | [26] 0.948 | [27] 1.02 | [28] 0.936 | [15] 0.99 | [17] 1.03 | [29] 0.969 | [30] 0.973 | [31] 1 | [32] 0.956 | S. cerevisiae deletion strains, locus YKL190W, strain CNB1, hits give low values 0.984 | [33] 1.01 | [34] 0.983 | [35] 0.895 | [36] 1.01 | [37] 0.96 | [38] 0.99 | [39] 1.02 | [7] 0.89 | [8] 1.02 | [40] 0.95 | [12] 0.977 | [41] 0.923 | [42] 1.03 | [14] 0.944 | [43] 0.973 | [44] 0.981

CSc1nc2cc(Oc3cccc(Cl)c3Cl)c(Cl)cc2[nH]1
active: [17] 0.11 | [18] 0.119 | [19] 0.114 | [20] 0.0117 | [21] 0.156 | [22] 0.000876 | [23] 0.125 | [24] 0.138
